Screening data as filed in PubChem.
Shown are actives, neighbours in structure and some others; about 6.1% of the full set was active somewhere.
D3 antag: blocks the human D3 dopamine receptor | AID 652054 | actives 2.5% (n = 360,000) | D3R cells, DiscoveRx beta-arrestin luminescence, antagonist mode; hits give low values | max response, negative = inhibition, % | P35462; in the data active = max response below about -50%; inconclusive = no clear call, values can overlap the other calls; note: % is set by controls: 0 for no effect and ±100 for the full control effect
Target sequence (P35462 whole entry, looked up): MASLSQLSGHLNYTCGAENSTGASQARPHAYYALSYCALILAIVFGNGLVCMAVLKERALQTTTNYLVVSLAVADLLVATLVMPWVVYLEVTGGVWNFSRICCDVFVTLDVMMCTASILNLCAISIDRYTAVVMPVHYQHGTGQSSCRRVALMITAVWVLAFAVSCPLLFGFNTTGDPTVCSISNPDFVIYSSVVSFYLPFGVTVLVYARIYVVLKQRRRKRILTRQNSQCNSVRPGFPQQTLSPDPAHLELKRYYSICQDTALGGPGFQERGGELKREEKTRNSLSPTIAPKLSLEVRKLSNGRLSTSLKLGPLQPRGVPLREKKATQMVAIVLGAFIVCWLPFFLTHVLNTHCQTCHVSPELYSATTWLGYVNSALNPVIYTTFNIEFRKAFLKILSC
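Cells plated overnight at 1500 cells/well, then exposed to library compounds with dopamine controls for 90 minutes at 37 degrees C. DiscoveRx reagent added for 30–60 minutes at room temperature; luminescence read, quantitative HTS format.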
D1 agonist: human D1 receptor agonism; P21728; HEK293 T-REx D1 cells, calcium flux, agonist mode; activation, % at 2 µM; actives 1% (n = 360,000); AID 504660; in the data active = activation above about 30%; note: 0% is about no effect
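Tetracycline-induced HEK293 TREx D1 cells, force-coupled to calcium signalling, were dye-loaded with a no-wash calcium kit. Compound was pin-added after a 10 s baseline. Fluorescence was read kinetically at 1 cycle/s for 180 s, with calcium rises flagged as agonism.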
D1 potentiator: enhances dopamine response at the human D1 receptor | AID 504651 | HEK293 TREx D1 cells, calcium flux, dopamine EC20 potentiation | potentiation, % at 10 µM | actives 0.036% (n = 360,000); in the data active = potentiation above about 30%; note: 0% is about no effect
D3 ag: D3 dopamine receptor (human) agonism. P35462. D3R DiscoveRx beta-arrestin cells, luminescence, 90 min. max activation, %. actives 0.58% (n = 410,000). AID 652048; in the data active = max activation above about 30%; note: 0% is about no effect
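Agonist mode: compounds and dopamine controls were applied to plated cells for 90 min at 37 degrees C after an overnight attachment at 1500 cells/well. Luminescent read-out followed 30 - 60 minutes at room temperature with DiscoveRx detection reagent.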
D1 antagonist: antagonists of human D1 dopamine receptor; HEK293 TREx D1 cells, calcium flux, dopamine EC80; hits give low values; activity change, negative = inhibition, % at 10 µM; actives 3.2% (n = 360,000); in the data active = activity change below about -30%; note: % is set by controls: 0 for no effect and ±100 for the full control effect
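Allosteric or orthosteric antagonism assessed as attenuation of the calcium response to EC80 dopamine, added 180 s after compound, in induced HEK293 Trex D1 cells loaded with no-wash calcium dye.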
Active calls of the source: *; u = inconclusive; x = not tested or not shown.

SMILES	D3 antag	D1 agonist	D1 potentiator	D3 ag	D1 antagonist
COc1ccccc1-c1nnc(C2CCN(C(=O)c3cccc(C)c3)CC2)o1	x	-2	0	6	-2
CCOc1ccc(-n2c(Cc3ccccc3)nnc2SCc2nc(-c3cccs3)no2)cc1	x	20	2	-6	-11
CC(=O)c1cccc(NC(=O)CSc2nnc3ccc(-c4ccc(Cl)cc4)nn23)c1	x	-1	-1	-13	x
N#C/C(=C/N1CCOCC1)c1ccccc1	14	x	x	3	x
Cc1ccc(-n2cc(CCCCCCCCC(=O)O)nn2)cc1	2	0	-4	30*	4
Cc1ccccc1-c1nnc(CN2CCN(c3ccccn3)CC2)o1	x	6	-3	50*	-3
O=C(Oc1c(Cl)cc(Cl)c2cccnc12)c1cccs1	u	-1	-4	-16	-1
Cc1ccccc1OCC(=O)OCC(=O)Nc1cc(S(=O)(=O)N2CCCCC2)ccc1Cl	6	4	-2	0	-96*
Clc1ccc(OCCCN2CCCC2)cc1Cl	-66*	12	-4	-36	3
CCCCCCc1cc2cc(/C(N)=N/NC(=O)c3ccncc3)c(=O)oc2cc1O	20	114*	-1	24	x
Cc1cccc(CNc2ncnc3ccc(-c4cccc(Cl)c4)cc23)c1	x	3	-2	x	-16
CCCCN(C(=O)c1ccccc1F)c1c(N)n(CCC)c(=O)[nH]c1=O	2	1	0	33*	-1
CCOc1ccc(CCNC(=O)Cn2nc(CC)n3c(cc4ccccc43)c2=O)cc1	x	1	-4	7	-43*
O=C(Cc1ccc(Br)cc1)Nc1ncc([N+](=O)[O-])s1	13	21	-2	6	-25
CC(C)CCNC(=O)Cn1c2c(c(-c3ccccc3Cl)cc1=O)CCC2	-13	7	3	-3	6
CCCSc1cc(NCCOC(=O)CCC)c([N+](=O)[O-])c2nonc12	-14	1	11	1	-12
O=S(=O)(NCCc1csc2nc(-c3ccc(F)cc3)nn12)c1ccc(Oc2ccccc2)cc1	x	7	1	-13	x
CCOC(=O)C1CCN(C(=O)c2ccc3c(c2)N=C(CC)c2cc(C)ccc2S3)CC1	x	-1	-1	-9	0
O=C(NCCc1ccccc1F)C1CCCN1S(=O)(=O)c1ccc2ccccc2c1 (stereo unspecified)	-10	41*	-15	13	-53*
CC1CC(=O)N(CC(=O)Nc2ccc(OC(F)(F)F)cc2)c2ccccc2S1 (stereo unspecified)	x	1	-6	-3	-9
Cc1cccc2c1cnn2C(=O)CCC(=O)N1CCC(C)CC1	-57*	1	5	1	16
CCOc1cc(C2C(C(=O)c3ccccc3)=C(C(=O)OC)Nc3nnnn32)ccc1O (stereo unspecified)	-55*	2	0	1	-9
O=C(Cn1cc(CNCc2ccccc2)nn1)Nc1cc(C(F)(F)F)ccc1Cl	x	3	-6	x	0
Nc1nonc1C(=O)NCCNCc1c(OCc2ccccc2F)ccc2ccccc12	-55*	11	-9	-53	-45*
O=C(C1CCN(S(=O)(=O)c2cccc3nsnc23)CC1)N1CCn2c1nc1ccccc12	-101*	x	x	-22	x
SMILES	D3 antag	D1 agonist	D1 potentiator	D3 ag	D1 antagonist
COc1ccc(C(=O)NCc2nnc(SCC(=O)N3CCc4ccccc43)n2Cc2ccccc2)cc1	-22	3	-2	-11	-30*
O=C(CSc1ncc2c(n1)-c1cc(Cl)ccc1N(Cc1ccccc1)S2(=O)=O)Nc1ccc(F)cc1F	x	4	4	2	33
COc1cc(OC)c(C2CC(=O)N3CN(c4ccccc4)CSC3=C2C#N)cc1OC (stereo unspecified)	-21	2	-4	-1	2
O=C(NCCO)c1nc2ccccc2s1	6	0	0	1	4
C/C(=N\NC(=O)c1cccc(N/N=C(\C)c2ccc([N+](=O)[O-])cc2)c1)c1ccc([N+](=O)[O-])cc1	-2	0	-14	-2	-38*
CCc1nn(CC(=O)N2CCC(C)CC2)c(=O)c2cc3occc3n12	x	1	0	-11	12
Cc1ccc(COCCN2CCN(S(=O)(=O)c3ccccc3)CCC2=O)cc1	9	1	-6	7	-41*
CN1C(=O)C2(c3ccccc31)c1c(oc3ccccc3c1=O)C(=O)N2CCCO (stereo unspecified)	-1	3	-6	-8	-31*
CC1CCN(c2ccc(-c3cccc(NC(=O)C(F)(F)F)c3)nn2)CC1	-14	12	-10	-7	-55*
COc1ccc(OC)c(NC(=O)C(OC(=O)CNC(=O)c2ccccc2)c2ccccc2)c1 (stereo unspecified)	x	2	0	x	1
CC(=O)c1cccc(NC(=O)CSc2ccc(-c3ccco3)nn2)c1	5	1	-9	2	-56*
O=C(CN1C(=O)CSc2ccc(S(=O)(=O)N3CCOCC3)cc21)NCCCN1CCc2ccccc2C1	-62*	-1	-2	-11	8
NS(=O)(=O)c1ccc(NC(=O)/C=C/c2ccc3c(c2)OCO3)cc1	2	4	8	-3	-48*
O=C(/C=C/NNC(=O)c1ccc(Br)cc1)c1ccccc1	-5	2	8	-17	-13
O=C(COC(=O)COc1ccc2ccccc2c1)NCC(F)(F)F	38	25	3	-4	-32*
Cc1ccccc1Cn1c(=O)n(CCc2ccccc2)c(=O)c2c(C)c(C)sc21	x	0	1	2	-4
NC(=O)CC(NC(=O)Cc1cccc2ccccc12)c1ccc(NCCOc2ccccc2)c([N+](=O)[O-])c1 (stereo unspecified)	-80*	3	-6	-31	6
Cc1ccc(SCc2[nH]nc3c2C2(CCSCC2)C(C#N)=C(N)O3)cc1	5	0	3	3	-16
COc1ccccc1-c1nc(SCC(=O)NCc2ccccc2)c2c(=O)n(C)c(=O)n(C)c2n1	x	-1	0	8	-8
COc1ccc(CNC(=O)CSc2nc3ccc(N)cc3s2)cc1	-4	0	-1	-4	-32*
CCCCOC(=O)c1ccc(NC(=O)c2cc3c(=O)n4cccc(C)c4nc3n2C)cc1	x	6	-1	9	-4
CN1C(=S)N(c2cccnc2)C(=O)/C1=C\c1ccc(C(C)(C)C)cc1	-12	5	-2	2	10
O=C(CCN1CCc2ccccc2C(c2ccccc2)C1)c1ccc2c(c1)OCCO2 (stereo unspecified)	u	3	-1	-16	0
OCC1CCCN(C2CCN(Cc3nc(Cc4cccc(C(F)(F)F)c4)no3)CC2)C1 (stereo unspecified)	15	5	-3	30*	8
CCOc1ccc(CN2CCN(C(=O)c3ccco3)CC2)cc1	0	3	-4	25	-1
